The values that follow come from PubChem BioAssay AID1851 (National Center for Advancing Translational Sciences (NCATS), 2009).

Several values for one entry are separate records, joined by “and”; a condition that tells them apart may be missing. Equal values may be shown once. Hit rate of the full screen: of about 16,000 compounds, about 4,000 (25%) were called active. Another 26% or so got no clear call; they are omitted. The call rests on the fitted dose curve; in most records, active means well fitted curve in the direction sought with a large enough effect; inconclusive means small, poorly fitted or top-dose-only effect, or effect the other way; inactive means no such curve, though single readings can be large or run the other way. These entries were drawn from the full list. A structure can be active in one record and inactive in another.
On the % scale 0 is the no-effect control and ±100 the full control effect.

In the assay the target is Cytochrome P450 2C9 (Homo sapiens) (UniProt P11712). Kind of assay: Cytochrome panel assay with activity outcomes. To be noted: recombinant CYP, pro-luciferin dealkylation, luminescence, p450-cyp2c9; series mostly up to 57.1 µM. As to the method: The P450 gene superfamily is involved in the metabolism and clearance of xenobiotics. This assay used various human CYP P450 isozymes to measure the dealkylation of various pro-luciferin substrates to luciferin. The luciferin is then measured by luminescence after the addition of a luciferase detection reagent. Pro-luciferin substrate concentration in the assay was equal to its KM for its CYP P450 isozyme. Inhibitors and some substrates limit the production of luciferin, and decrease measured luminescence.
Cytochrome P450 2C9 (Homo sapiens), sequence (P11712 whole entry, looked up): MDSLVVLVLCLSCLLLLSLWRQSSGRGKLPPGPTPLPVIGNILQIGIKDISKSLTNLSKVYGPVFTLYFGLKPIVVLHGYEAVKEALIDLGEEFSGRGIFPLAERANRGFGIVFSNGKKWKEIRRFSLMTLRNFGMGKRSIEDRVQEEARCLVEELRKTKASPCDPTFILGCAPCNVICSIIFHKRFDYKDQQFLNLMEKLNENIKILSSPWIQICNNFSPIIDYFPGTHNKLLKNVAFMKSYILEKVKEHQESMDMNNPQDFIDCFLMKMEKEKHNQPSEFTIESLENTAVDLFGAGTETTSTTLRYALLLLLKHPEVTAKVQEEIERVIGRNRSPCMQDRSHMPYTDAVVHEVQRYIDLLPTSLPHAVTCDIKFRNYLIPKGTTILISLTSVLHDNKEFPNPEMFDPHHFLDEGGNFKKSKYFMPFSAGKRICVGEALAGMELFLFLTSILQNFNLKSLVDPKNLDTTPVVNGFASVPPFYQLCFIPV
NCGC Assay Protocol Summary:
1, Reagent, 2 uL, Isozyme and Pro-Luciferin
2, Library compounds, 23 nl, 40 uM to 0.24 nM dilution series
3, Controls, 23 nl, Isozyme specific inhibitor
4, Reagent, 2 uL, NADPH regeneration solution
5, Incubation time, 60 min, Isozyme specific temperature
6, Reagent, 4ul, Detection reagent
7, Incubation time, 20 min, Isozyme specific temperature
8, Detection, 1 sec, ViewLux luminescent read
The luciferase-based P450-GloTM Screening Systems were obtained from Promega (Madison, WI) for CYP 1A2 (V9770), CYP 2C9 (V9790), CYP2 C19 (V9880), CYP 2D6 (V9890), and CYP 3A4 Luciferin-PPXE (V9910) and were adapted for 1,536-well microplates and an automated protocol. The control compounds furafylline for 1A2 (F124), sulfaphenazole for CYP 2C9 (S0758), ketoconazole for CYP 2C19 (K1003), quinidine for 2D6 (Q3625), and ketoconazole for 3A4 (K1003) were purchased from Sigma Aldrich (St. Louis, MO). Recombinant P450 enzymes were obtained from baculovirus constructs expressed in insect cells (BD/Gentest).
Medium-binding white solid Kalypsys plates used. Mixtures kept on ice. 1A2: 10 nM 1A2, 100 uM Luc-ME, 100 mM KPO4; 2C9: 10 nM 2C9, 100 uM Luc-H, 25 mM KPO4; 2C19: 5 nM 2C19, 10 uM Luc-H EGE, 50 mM KPO4; 2D6: 5 nM 2D6, 30 uM Luc-ME EGE, 100 mM KPO4; 3A4: 10 nM, 25 uM Luc-PPXE. All amounts are reflected in their final concentration, working concentration is 2x.
NADPH regeneration solution: 1.3 mM NADP+, 3.3 mM glucose-6-phosphate, 3.3 mM MgCl2, 0.4 U/mL glucose-6-phosphate dehydrogenase for all isozymes, 200 mM KPO4 for 3A4. Mixture prepared at RT but kept on ice during automated run.
RT incubation in auxilliary plate hotel for 1A2, 2D6, and 3A4; 37C for 2C9 and 2C19.
Keywords: P450, CYP1A2, CYP2C19, CYP2C9, CYP2D6, CYP3A4, Luciferase, MLSMR, MLSCN, NIH Roadmap, qHTS, NCGC
For `CCc1ccc(NC(=O)Cn2nc(C(F)(F)F)c3c2CCC3)cc1`, the AC50 (in general, the concentration at which the activity in the assay is half-maximal) is “inactive”.

With `Nc1ncnc2c1ncn2C1CCCC1`, the AC50 result is “inactive”.

Take `FC(F)(F)c1ccccc1-c1cc(NCc2cccnc2)ncn1`: the activity, negative = inhibition was 16.9% [at 2.29 µM] (inactive).

Consider `COCCn1c(=O)c(C)nc2cnc(N(C)C)nc21`, for which the AC50 result was “inactive”.

Take `CC(=O)[C@H](C(=N)C#N)C(=O)Nc1ccccc1`: the activity, negative = inhibition is 10.8% [at 11.4 µM] (inactive).

For the compound `Cc1cc(C)n2nc(SCC(=O)N/N=C/c3ccccc3F)nc2n1`, the AC50 entry was “inactive”.

As to `CC[C@H](c1ccc(O)cc1)[C@@H](CC)c1ccc(O)cc1`, the AC50 was 5.01 µM (active).

For `CC(C)CN1CC[C@@]2(CCCN(C(=O)c3cc(C(F)(F)F)cc(C(F)(F)F)c3)C2)C1`, the AC50 result was “inactive”.

Regarding `CC(C)Cn1c(SCc2nc3ccccc3c(=O)[nH]2)nc2ccccc2c1=O`, the AC50 was 2 µM (active).

Take `CCCCCOC(=O)c1c(N)n(CCOC)c2nc3ccccc3nc12`: the AC50 is 5.01 µM (active).

With `COc1cccc(C(CC(=O)Nc2cccc3ccccc23)NC(=O)c2ccccc2)c1` (configuration not stated), the AC50 is 0.251 µM (active).

For the compound `Cc1cnc(CNc2nc(-c3ccc(C(=O)N(C)C)cc3)nc3ccccc23)cn1`, the activity, negative = inhibition was 6.85% [at 2.29 µM] (inactive).

Take `Cc1c(NC(C)C)c(=O)n(-c2ccccc2)n1C`: the activity, negative = inhibition was -9.77% [at 25.6 µM] (inactive).

Consider `NCCSSCCN`, for which the AC50 entry was “inactive”.

As for `CCCCCc1nc2c(C#N)c(-c3ccc(Cl)cc3)ccn2n1`, the AC50 is 3.55 µM (active).

With `COc1ccc(/C=N/n2c(C)nnc2C)c(OC)c1`, the AC50 entry was “inactive”.

Regarding `CCCSc1nc(SCC(=O)NCc2ccccc2)c2c3c(sc2n1)COC(C)(CC)C3` (configuration not stated), the AC50 was 3.98 µM (active).

As to `COc1ccc(C(=O)N2CCC3(CCCN(Cc4ccncc4)C3)CC2)cc1`, the AC50 was 3.16 µM (active).

As to `COc1ccc(Oc2ncc3ncc(=O)n(C)c3n2)cc1`, the AC50 entry was “inactive”.

Turning to `CC(=O)NCCNc1ncncc1-c1ccccc1CN(C)C`, the activity, negative = inhibition is 4.96% [at 2.29 µM] (inactive).

Consider `CC1(C)OC[C@@H]2O[C@H](n3cnc4c(N)nc(Cl)nc43)[C@@H](OS(C)(=O)=O)[C@@H]2O1`, for which the activity, negative = inhibition was 2.13% [at 11.4 µM] (inactive).

As for `COc1ccccc1CNCc1cccs1`, the AC50 result is “inactive”.

Turning to `CCCc1nnc(SCC(=O)N2CCCCC2)n1CCCOC`, the AC50 result was “inactive”.

Consider `COCCn1c(=O)c(-c2cccc(C#N)c2)nc2cnc(N(C)C)nc21`, for which the AC50 entry was “inactive”.

On to `COc1ccc(OC)c(C2CC(=O)C3=C(C2)NC(=O)CC3c2ccc(O)c(OC)c2)c1` (configuration not stated), for which the AC50 was 11.2 µM (active).

Regarding `COc1cccc([C@@H]2Oc3ccc(Br)cc3C(=O)[C@H]2O)c1`, the AC50 is 2.51 µM (active).

Consider `COc1ccc([C@@H]2Sc3ccccc3N(CCN(C)C)C(=O)[C@@H]2OC(C)=O)cc1`, for which the AC50 result is “inactive”.

In the case of `COc1ccc(C(=O)Nc2scc(-c3ccc(Cl)cc3Cl)c2C(N)=O)cc1`, the AC50 is 0.631 µM (active).

In the case of `C=C(C)C1CC=C(C)/C(=N/NC(=O)c2ccc(NC(=O)c3cccc(C)c3)cc2)C1` (configuration not stated), the AC50 was 1.58 µM (active).

With `O=C1N/C(=C\c2ccc(N3CCOCC3)c(F)c2)C(=O)N1Cc1ccccc1`, the AC50 result was “inactive”.

For the compound `CCCSc1nnc(CSc2nc3nc(C)cc(C)n3n2)o1`, the AC50 result was “inactive”.

Turning to `O=C(Cn1c(=O)n(Cc2ccco2)c(=O)c2c3c(sc21)CCCCC3)c1ccccc1`, the half-maximal activity concentration (AC50) was 2.51 µM (active).

For `CC(C)C(C(=O)O)N1C(=O)/C(=C/C=C/c2ccco2)SC1=S` (configuration not stated), the AC50 was 6.31 µM (active).

For `CCCC[C@@H]1C[C@H]1C(NC(=O)c1cccnc1)c1ccc(Cl)cc1` (some centres not stated), the AC50 was 12.6 µM (active).

With `CCNc1nc(Sc2ccc(C)cc2)cc(C(F)(F)F)n1`, the AC50 is 25.1 µM (active).

As to `CC(C)N(CCC(=O)c1ccc2ccccc2c1)Cc1ccccc1`, the AC50 was 12.6 µM (active) and inactive.

For `CCC(=O)Nc1ccc(NC(=O)CSc2nnnn2-c2cccnc2)cc1C`, the AC50 entry was “inactive”.

For `O=C(Nc1cccc(F)c1)N1CCC2(CC1)CCN(C(=O)c1csnn1)CC2`, the AC50 entry was “inactive”.

For `CCOC(=O)c1cccc(NC(=O)COc2ccc([N+](=O)[O-])cc2)c1`, the AC50 is 14.1 µM (active).

As to `CN(C)CCNC(=O)c1cc(Br)ccc1Cl`, the AC50 entry was “inactive”.

With `CC(C)[C@@H](OCc1ccccc1)[C@H](C)/C=N\O[C@@H](C)c1cn([C@H](CO)Cc2ccccc2)nn1`, the activity, negative = inhibition is -21.6% [at 11.4 µM] (inactive) and -25.5% [at 11.4 µM] (inactive).

For the compound `CCNC(=S)NNC(=O)c1cc(C2CC2)nc2ccccc12`, the AC50 is 2 µM (active).

`Cc1cccc(NC(=O)CSc2nnnn2C)n1`: the AC50 result is “inactive”.

As for `COc1ccccc1-c1nc(N2CCOCC2)c2ccccc2n1`, the activity, negative = inhibition was 8.77% [at 2.29 µM] (inactive).

Regarding `COCCNC(=O)CCn1nc(-c2ccc(Cl)cc2)ccc1=O`, the AC50 entry was “inactive”.

As for `COc1ccccc1CNc1nc(-c2ccccc2CN(C)C)nc2ccccc12`, the activity, negative = inhibition was 5.51% [at 2.29 µM] (inactive).

In the case of `O=C(NNS(=O)(=O)c1cc(Cl)cc(Cl)c1)c1sccc1-n1cccc1`, the AC50 is 0.126 µM (active).
